Screens deposited in PubChem BioAssay by National Center for Advancing Translational Sciences (NCATS).
AMA1-RON2 inh – inhibitors of Plasmodium falciparum AMA1-RON2 interaction | AlphaScreen AMA1-biotinylated RON2 peptide binding | AID 720542 | Potency, µM (doses to about 58.2 µM), for inactives: top-dose activity change, negative = inhibition, usual class: inhibitors | 360,000 tested, 0.2% active;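 further: 0% = vehicle wells and -100% = peptide control; nearly all actives have a fitted effect of over 45% in size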
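AMA1 (3D7) with his tag at 25 nM final met compounds first, then biotinylated RON2 peptide at 25 nM; detection used donor plus acceptor beads, 10 µg/mL apiece, read by AlphaScreen after 30 min at room temperature.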
RE007 growth inh – less growth of the S. pombe RE007 Vpr strain. Potency, µM (doses to about 92.2 µM), for the others: top-dose activity change, negative = less growth, usual class: inhibitors. AID 651644. 360,000 tested, 0.21% active. S. pombe RE007 Vpr strain, BacTiter-Glo ATP luminescence, 24 h; active means well fitted falling curve with a large enough effect; inconclusive means small, poorly fitted or top-dose-only effect; inactive means no such curve, though single readings can be large or run the other way; further: nearly all actives have a fitted effect of over 50% in size
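Fission yeast RE007 carrying one integrated HIV-1 vpr copy, seeded at OD 0.01 in PMG+AL medium with 23 nL pinned compound. Grown 24 h at 30 degrees; viability read by BacTiter-Glo luminescence after 5 min.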
AmpC inh no detg – blocks E. coli AmpC beta-lactamase in detergent-free assay; P00811; AmpC nitrocefin hydrolysis, absorbance 480 nm, 0.0001% Triton; Potency, µM (highest dose often 57.1 µM), inactives show at the top dose activity change, negative = inhibition, hits mostly inhibitors; 330,000 tested, 0.52% active; AID 485341;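 further: plate controls were no compound for no effect and no enzyme for full effect; nearly all actives have a fitted effect of over 20% in size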
Target sequence (P00811 whole entry, looked up): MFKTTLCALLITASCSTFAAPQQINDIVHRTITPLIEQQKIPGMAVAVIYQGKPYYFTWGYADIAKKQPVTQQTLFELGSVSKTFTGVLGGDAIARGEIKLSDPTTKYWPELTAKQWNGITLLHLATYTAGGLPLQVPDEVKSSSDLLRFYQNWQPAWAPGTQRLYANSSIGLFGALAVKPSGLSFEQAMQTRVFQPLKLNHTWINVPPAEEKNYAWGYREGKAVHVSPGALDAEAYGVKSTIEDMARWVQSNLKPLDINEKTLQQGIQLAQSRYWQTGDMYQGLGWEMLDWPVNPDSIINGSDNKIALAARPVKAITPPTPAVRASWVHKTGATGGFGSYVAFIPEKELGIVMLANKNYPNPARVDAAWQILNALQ
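20 mM phosphate pH 7.0 + 0.01% (detergent screen) or 0.0001% Triton X-100; 5.3 nM AmpC reagent; cpd preinc 15 min RT; nitrocefin (800 uM stock) to start; A480 q20 s × 4 min; Activity was normalised to no-enzyme and no-compound control wells.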
AmpC inh detg – inhibitors of E. coli AmpC beta-lactamase with detergent; AID 485294; P00811; AmpC hydrolysis of nitrocefin, absorbance 480 nm, 0.01% Triton; Potency, µM (series often up to 114 µM), inactives show at the top dose activity change, negative = inhibition, actives largely listed as inhibitors; 370,000 tested, 0.041% active;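 further: 0% = no-compound wells and -100% = no-enzyme wells; nearly all actives have a fitted effect of over 25% in size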
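20 mM phosphate pH 7.0 + 0.01% (detergent screen) or 0.0001% Triton X-100; 5.3 nM AmpC reagent; cpd preinc 15 min RT; nitrocefin (800 uM stock) to start; A480 q20 s × 4 min; Activity was normalised to no-enzyme and no-compound control wells.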
* = called active by the depositor; ? = inconclusive; . = no result given; [ ] = dose if it differs, or a comment. In the library only some 0.79% were active in any assay of this set; here they are far more common. Unless noted, the call rests on the fitted dose curve; in most records, active means well fitted curve in the direction sought with a large enough effect; inconclusive means small, poorly fitted or top-dose-only effect, or another doubt; inactive means no such curve, though single readings can be large; an effect the other way counts as inactive or inconclusive. Unless noted, on the % scale 0 is the no-effect control and ±100 the full control effect; potency means the concentration at half of the fitted maximal effect.

SMILES	AMA1-RON2 inh	RE007 growth inh	AmpC inh no detg	AmpC inh detg
CCOc1ccc2cc(S(=O)(=O)N3CCOCC3)ccc2c1	-4.7%	0.7%	0.398µM*	-1.8%
Cc1ccc(/C=C(\NC(=O)c2ccc(C)cc2)c2nc(=S)[nH][nH]2)cc1	101.6%	-8.0%	-27.1%	-1.3%
Cc1cccc(C)c1NC(=O)C(NS(=O)(=O)c1ccc2c(c1)CCC(=O)N2)c1ccccc1 (configuration not stated)	.	.	.	6.0%
CN(CC(=O)Nc1ccc(Br)cc1)S(=O)(=O)c1cccc2nsnc12	.	.	.	0.0%
S=c1[nH]nc(COc2ccccc2)n1/N=C/C=C/c1ccco1	45.0%	20.0%	15.8µM*	-1.4%
CCc1ccc2ncc(S(=O)(=O)c3ccc(Cl)cc3)c(N3CCN(CC)CC3)c2c1	.	.	.	3.0%
O=C(Nc1ccncc1)C1CCCN(S(=O)(=O)c2cccc3cccnc23)C1 (configuration not stated)	0.0%	-10.9%	44.7µM*	?
Cc1ccccc1NC1=C(Cl)C(=O)OC1OC(=O)c1ccccc1C (configuration not stated)	-8.1%	20.8%	10µM*	20µM*
COc1ccc(Cl)cc1NC(=O)CN(C)S(=O)(=O)c1cccs1	-2.2%	3.7%	-14.4%	-2.9%
COc1cccc(/C=N/NC(=O)c2cc3c(OC)ccc(OC)c3[nH]2)c1O	16.3%	10.9%	3.8%	-10.6%
O=C(c1ccccc1)c1cc(F)c(N2CCOCC2)cc1Cl	6.7%	39.8µM*	-1.3%	-8.9%
COc1ccc(NC(=O)N2CCCc3ccccc32)cc1	-0.2%	-9.8%	-7.5%	-14.3%
O=[N+]([O-])c1ccc(Nc2ccc3ccccc3c2)nc1	-4.8%	14.3%	0.316µM*	0.6%
CC1CN(CCOc2ccccc2C(C)C)CC(C)O1 (configuration not stated)	20µM*	-5.1%	30.7%	-4.8%
COc1ccc(C2=NN(c3nc(-c4ccccc4)c(CC(=O)O)s3)C(c3ccco3)C2)cc1 (configuration not stated)	-3.7%	-5.4%	14.1µM*	-13.7%
N/C(=N\c1nc2ccccc2o1)NC(=O)/C=C/c1ccccc1	95.3%	3.6%	5.01µM*	-4.0%
CC(=O)N1CCc2c(sc3c2c(=O)n(-c2ccccc2Cl)c(=O)n3Cc2cccc(C)c2)C1	.	.	.	11.6%
CCOC(=O)C1CCCN(C2CC(=O)N(c3ccccc3)C2=O)C1 (configuration not stated)	-3.0%	?	-2.0%	-6.9%
CCOc1ccccc1NC(=O)CCCc1nc(-c2ccccc2Cl)no1	.	.	.	5.5%
Cc1cc(C(=O)N/N=C/c2ccc(Cl)c([N+](=O)[O-])c2)c(C)n1-c1ccc(F)cc1	8.4%	2.7%	15.8µM*	-8.7%
CCc1nc(SCC(=O)Nc2cc(C)on2)c2c(=O)n(C)c(=O)n(C)c2n1	-8.9%	7.0%	-4.8%	?
CN1CCc2cc(O)cc3c2[C@H]1Cc1ccc(O)c(O)c1-3	10µM*	-3.7%[18.4 µM]	.	.
COc1cc(N(C)C)ccc1C=c1c2ccccc2n2c1cc(-c1ccccc1)[n+]2C	12.6µM*	?	.	.
CCC1CCCCN1S(=O)(=O)c1cc(C(=O)Nc2ccc(C)c(F)c2)ccc1F (configuration not stated)	.	.	.	8.1%
CCCCN(CCCC)CCn1cnc2c([nH]c3ccc(OC)cc32)c1=O	-2.1%	-3.3%	20µM*	?
SMILES	AMA1-RON2 inh	RE007 growth inh	AmpC inh no detg	AmpC inh detg
COc1ccc(OC)c(CCNC(=O)c2cc3c(-c4ccccc4F)nn(C)c3s2)c1	.	.	.	10.6%
CCOC(=O)C1CCCN(C2CC(=O)N(c3cccc(C(F)(F)F)c3)C2=O)C1 (configuration not stated)	6.8%	8.91µM*	4.7%	-12.7%
Cc1ccc(C)c(-n2c(CCC(=O)O)ccc2-c2ccc(Cl)cc2)c1	.	.	.	4.2%
Cc1cc2c(=O)n(Cc3ccco3)c(SCC(=O)c3ccc(Cl)s3)nc2s1	6.4%	2.4%	28.2µM*	-1.2%
CCCCCCCCCCCCCCCC(O)C[N+](C)(C)CCO (configuration not stated)	-5.8%	35.5µM*	.	.
O=C(CN1CCCC1)Nc1ccccc1Cl	0.0%	-13.0%	-3.2%	-1.5%
CC1CN(CCOCCOc2ccccc2-c2ccccc2)CC(C)O1 (configuration not stated)	14.1µM*	-1.2%	109.3%	-9.6%
Cc1cc(C)c(C(=O)CSc2nc3ccccc3c(=O)[nH]2)cc1C	-0.9%	-8.6%	17.8µM*	?
CCCOc1ccc(N2C(=O)CC(SCc3nc4ccccc4[nH]3)C2=O)cc1 (configuration not stated)	56.0%	63.1µM*	-16.8%	0.9%
COc1ccc2ccccc2c1/C=N/NC(=O)c1ccccc1F	10.1%	-11.8%	-26.9%	?
Cc1ccc(S(=O)(=O)N2CCOCC2)cc1NC(=O)Cn1nnc(-c2ccccc2)n1	2.2%	14.8%	.	.
O=C1CC(SCCc2nc3ccccc3[nH]2)C(=O)N1c1ccc(F)c(Cl)c1 (configuration not stated)	3.1%	28.2µM*	.	.
CN(C)c1ccc(C=c2c3cc([N+](=O)[O-])ccc3n3c2cc(-c2ccccc2)[n+]3C)cc1	8.91µM*	?	.	.
CC(C)N(CCC(=O)c1ccc2ccccc2c1)Cc1ccccc1	6.4%	3.98µM*	-21.9%	?
CCOC(=O)CN1C(=O)C(O)(CC(=O)c2cc(OC)ccc2OC)c2ccccc21 (configuration not stated)	.	.	.	0.0%
O=[N+]([O-])c1ccccc1NC(=S)N/N=C/c1ccc(O)c(O)c1	77.3%	-2.6%	4.47µM*	-1.7%
COc1ccccc1Cn1c(CNS(=O)(=O)c2ccccc2Cl)nc2cccnc21	.	.	.	1.7%
CCOC(=O)c1ccccc1NC(=O)c1sc2ncn(CC)c(=O)c2c1C	.	.	.	8.1%
O=C(O)C1=CC(=C(c2ccc(O)c(C(=O)O)c2)c2ccc(O)c(C(=O)O)c2)C=CC1=O	.	.	8.91µM*	8.91µM*
CCn1cc(CNC(=O)c2cc(-c3ccc(C)cc3)nc3ccc(Br)cc23)c(C)n1	.	.	.	-6.5%
CCOc1ccc(N2C(=O)/C(=C\c3cccs3)C(=O)NC2=S)cc1	43.4%	-5.9%	-41.4%	3.3%
CC(C)C(Cl)=NOC(=O)Nc1ccc(S(N)(=O)=O)cc1	-3.2%	15.8µM*	.	.
O=C(NCC1CCCO1)C1CCN(C(=O)c2ccc(Br)cc2)CC1 (configuration not stated)	2.3%	-4.0%	3.98µM*	-1.5%
CCOc1cc2[nH]c(=S)n(CCCN(CC)CC)c(=O)c2cc1OCC	2.2%	-14.7%	1.4%	0.4%
O=C(OCc1ccccc1Cl)c1ccc(-c2nnn(Cc3ccccc3)n2)cc1	.	.	.	-2.6%
SMILES	AMA1-RON2 inh	RE007 growth inh	AmpC inh no detg	AmpC inh detg
CCc1cccc(C)c1Nc1c(-c2cccs2)nc2nc(C)cc(C)n12	.	.	.	13.4%
CCN(CC)CCCn1c(=S)[nH]c2cc(Cl)ccc2c1=O	-0.9%	-6.9%	28.2µM*	?
O=C(Nc1cccc(-c2ccc(N3CCOCC3)nn2)c1)c1cccc(Cl)c1	-2.6%	-0.9%	.	.
CCN(CC)C1CC(=O)N(c2ccc(Br)cc2)C1=O (configuration not stated)	1.4%	2µM*	-35.5%	-0.2%
COc1cc(NS(=O)(=O)c2cc(Br)cc3c2N(C(C)=O)C(C)C3)cc(OC)c1 (configuration not stated)	.	.	.	-8.6%
S=c1[nH]nc(COc2ccccc2)n1/N=C/C=C/c1ccccc1	17.4%[2.32 µM]	-1.0%	-5.3%	-5.5%
